Inconclusive results are not listed. Calls of active or inactive are those of the source. Rule for the calls, unless noted: active = hit-call score of the fitted dose curve at least 0.9, where 1 is the maximum; inconclusive = response in the unintended direction; inactive = score below 0.9.
What was measured:
[1] = TAMU_HCS_1.5hr_SingleDonor1434_Cytotoxicity: Cytotoxicity Assessment using High-content Screening (HCS) Fluorescent Imaging for the Texas A&M University (TAMU) 1.5-hr Human Induced Pluripotent Stem Cell (iPSC)-derived Cardiotoxicity Assay (AID 2284234)
How it was run: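 Human iPSC-derived cardiomyocytes dosed at 0.2, 1, 10, 100 uM final (0.5% DMSO) for 90 min at 37 C. Hoechst 33342-stained nuclei counted by 10x high-content imaging; POD is EC10, a 10% drop in total cell count versus DMSO.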

[2] = TAMU_PeakParms_SingleDonor1434_QT: Texas A&M University (TAMU) 1.5-hr Human Induced Pluripotent Stem Cell (iPSC)-derived Cardiomyocytes Calcium (Ca+2) Flux Assay for Cardiotoxicity: QT (decay-rise ratio) (AID 2284235)
How it was run: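 iPSC-derived cardiomyocytes (single donor 1434) dosed at 0.2, 1, 10, 100 uM final in 0.5% DMSO, 90 min at 37C. Ca2+ flux fluorescence decay/rise ratio; EC05 (5% increase versus DMSO) as POD, excluding beat-arrest and severe-notch data.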

[3] = CCTE_Mundy_HCI_Cortical_Synap_Neur_Matur_NeuriteCount: CCTE's Synaptogenesis and Neurite Maturation Assay in rat cortical cells for Neurite Count, Mundy Lab (AID 2284222; active = hit-call score of the fitted dose curve at least 0.9, where 1 is the maximum; inactive = score below 0.9;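 note: exposure from day 7 to day 12 in vitro with readout at day 12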)
Method: CCTE_Mundy_HCI_Cortical_Synap&Neurite_Matur is a multiplexed, cell-based-readout assay that uses rat primary cortical cells with measurements taken at 288.33 hours after chemical dosing in a microplate: 96-well plate.CCTE_Mundy_HCI_Cortical_Synap_Neur_Matur_NeuriteCount is one of eight components of the CCTE_Mundy_HCI_Cortical_Synap&Neurite_Matur assay. It measures synaptogenesis and neurite maturation related to number of neurites using High Content Imaging of fluorescently labelled markers.[…] Using a type of morphology reporter, loss -of-signal activity can be used to understand developmental effects.
Cells are plated onto 96 well plates and allowed 2 hr for attachment to the substrate. At days in vitro (DIV) 5, Cytosine Arabinoside (AraC) is added to arrest glial cell growth. Chemicals are dosed and a media change is performed at DIV 7 of differentiation and is continued through DIV 12 when the experiment is terminated. Cells are fixed with […] and Hoechst Dye. Cells are stained using Millipore Mouse anti-MAP2MAB3418 (1:800) and Millipore Rabbit anti-Synaptophysinsc-1750 (1:250) primary antibodies and Alexa Fluor-488 goat anti-mouse and AlexaFluor-546 goat anti-rabbit secondary antibodies to label neuronal cell nuclei, synapses and neurites. A Cellomics ArrayScan VTi HCS Reader is used for automated image acquisition and analysis of neurite outgrowth.

[4] = CCTE_Mundy_HCI_Cortical_Synap_Neur_Matur_CellBodySpotCount: CCTE's Synaptogenesis and Neurite Maturation Assay in rat cortical cells for Cell Body Spot Count, Mundy Lab (AID 2284223; active = hit-call score of the fitted dose curve at least 0.9, where 1 is the maximum; inactive = score below 0.9)
How it was run: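 Primary rat cortical cultures, AraC added at DIV 5; dosed DIV 7 through DIV 12 […]. Fixed, stained for MAP2 and synaptophysin with Hoechst; cell body-associated synaptophysin puncta per neuron counted by high-content imaging, loss vs DMSO.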

[5] = CCTE_Mundy_HCI_hNP1_Pro_ResponderAvgInten: CCTE's Proliferation Assay in human neuroprogenitor cells, Mundy Lab (AID 2284224);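 note: human neural progenitor cells hNP1 derived from WA09 embryonic stem cells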
How it was run: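 Human neuroprogenitors (hNP1, WA09 lineage) receive test chemical after 40 to 44 hours of attachment. A four-hour BrdU pulse begins twenty hours later, followed by fixation and high content imaging; signal is referenced to DMSO controls.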

[6] = CCTE_Mundy_HCI_Cortical_NOG_BPCount: CCTE's Neurite Outgrowth Assay in rat cortical cells for Branch Point Count, Mundy Lab (AID 2284237; active = hit-call score of the fitted dose curve at least 0.9, where 1 is the maximum; inactive = score below 0.9)
How it was run: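 Measured 50.33 h after dosing, this morphology endpoint uses rat primary cortical cultures labelled for betaIII-tubulin. Branch points are quantified by high-content imaging, with DMSO as negative control and baseline.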

[7] = CCTE_Mundy_HCI_hNP1_Casp3_7: CCTE's Caspase-Glo 3/7 Assay in human neuroprogenitor cells for Apoptosis, Mundy Lab (AID 2284240; active = hit-call score of the fitted dose curve at least 0.9, where 1 is the maximum; inactive = score below 0.9)
How it was run: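 Neuroepithelial-lineage stem cells from WA09 embryonic cells were treated with chemicals after 40–44 h of culture. Twenty-four hours later, caspase-3/7 activation was detected luminescently after a 30 min room-temperature reagent step, with DMSO as baseline.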

[8] = CCTE_Mundy_HCI_hNP1_CellTiter: CCTE's Cell Titer-Glo 2 Assay in human neuroprogenitor cells for Viability, Mundy Lab (AID 2284241)
How it was run: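 Measures ATP content in human neural progenitors derived from WA09 embryonic cells. Read-out at 26.5 hours after dosing, with DMSO serving as the negative control and baseline.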

[9] = CCTE_Mundy_HCI_hN2_NOG_NeuronCount: CCTE's Neurite Outgrowth Assay in human hN2 cells for Neuron Count, Mundy Lab (AID 2284221)
How it was run: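 Read-out is the number of betaIII-tubulin-positive neurons imaged by automated high-content analysis, with DMSO as negative control.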

[10] = CCTE_Mundy_HCI_Cortical_NOG_NeuronCount: CCTE's Neurite Outgrowth Assay in rat cortical cells for Neuron Count, Mundy Lab (AID 2284236);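 note: neurons counted by imaging betaIII-tubulin and Hoechst stained cortical cells; cells exposed to compound for about 48 hours before fixation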
Method: CCTE_Mundy_HCI_Cortical_NOG is a multiplexed, cell-based-readout assay that uses rat primary cortical cells with measurements taken at 50.33 hours after chemical dosing in a microplate: 96-well plate.CCTE_Mundy_HCI_Cortical_NOG_NeuronCount is one of four components of the CCTE_Mundy_HCI_Cortical_NOG assay. It measures cell viability related to the number of neurons using High Content Imaging of fluorescently labelled markers.[…] Using a type of morphology reporter, loss -of-signal activity can be used to understand developmental effects.
Exposure starts 2 hours post-plating by adding 10 ul of the working solution to 90 ul of media in the wells for a 1/10 dilution. Forty-eight hours after chemical treatment cells are fixed by direct addition of 100 ul of warm (37C) Dulbecco's phosphate buffered saline (DPBS) fixative solution containing 8% paraformaldehyde, 8% sucrose, and 0.1% of 3 mg/ml Hoechst 33342 into each well. Primary antibodies are prepared by dilution in Immunocytochemical Staining Buffer (ISB), 10X Dulbecco's PBS, 0.1% Saponin, 5% Bovine Serum Albumin, 0.5% NaN3 (Sodium Azide) and betaIII-tubulin (rabbit anti-betaIII-tubulin, 1:800) followed by Alexa Fluor-488 secondary (1:500) to label neuronal cell bodies and neurites. A Cellomics ArrayScan VTi HCS Reader is used for automated image acquisition and analysis of neurite outgrowth.

Compound: O=C(O)CCCCC(=O)O
- outcome [1]: inactive
- outcome [2]: inactive

Compound: C[Si]1(C)O[Si](C)(C)O[Si](C)(C)O[Si](C)(C)O1
- outcome [3]: inactive
- outcome [4]: inactive
- outcome [5]: inactive
- outcome [6]: inactive
- outcome [7]: inactive

Compound: OC[C@@H](O)[C@@H](O)[C@H](O)[C@H](O)CO
- outcome [3]: inactive
- outcome [4]: inactive
- outcome [6]: inactive
- outcome [7]: inactive

Compound: CC(=O)Oc1ccccc1C(=O)O
- outcome [3]: inactive
- outcome [4]: inactive
- outcome [1]: inactive
- outcome [2]: inactive
- outcome [6]: inactive
- outcome [7]: inactive
- outcome [8]: inactive

Compound: CCCc1cc(=O)[nH]c(=S)[nH]1
- outcome [9]: inactive
- outcome [4]: inactive
- outcome [1]: inactive
- outcome [10]: inactive
- outcome [7]: inactive

Compound: O=c1[nH]cc(F)c(=O)[nH]1
- AC50 [9]: 2.34 µM (active)
- outcome [4]: inactive
- AC50 [5]: 4.62 µM (active)
- outcome [1]: inactive
- outcome [2]: inactive
- AC50 [7]: 23.8 µM (active)

Compound: COC(=O)c1ccc(O)cc1
- outcome [1]: inactive
- outcome [2]: inactive

Compound: CCOc1ccc2c(c1)C(C)=CC(C)(C)N2
- AC50 [1]: 50 µM (active)
- outcome [2]: inactive

From PubChem BioAssay (EPA / NIEHS)
